In the library only some 10% were active in any assay of this set; here they are far more common.
G9a inh – qHTS Assay for Inhibitors of Histone Lysine Methyltransferase G9a; Potency, µM (series often up to 102 µM), inactives show top-dose activity, negative = inhibition, usual class: inhibitors; G9a H3K9 monomethylation, AlphaScreen, 2 h; Histone-lysine N-methyltransferase EHMT2 (Homo sapiens), Q96KQ7; hit rate 8.8% among 350,000; AID 504332, 2011; note: % is set by controls: 0 for no effect and ±100 for the full control effect; nearly all actives have a fitted effect of over 75% in size
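G9a (20 nM) preincubated 15 min RT with compounds, then 500 nM biotinylated H3K9 peptide and 20 uM SAM added; 2 h RT reaction. Monomethyl-H3K9 product detected by AlphaScreen with anti-H3K9me1 antibody, streptavidin donor and anti-rabbit IgG acceptor beads.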
JMJD2A Tudor inh – qHTS Assay for Inhibitors of JMJD2A-Tudor Domain; hit rate 4.4% among 390,000; Potency, µM (series often up to 114 µM), inactives show top-dose activity change, negative = inhibition, actives largely listed as inhibitors; AlphaScreen JMJD2A-Tudor / H3K4me3 peptide binding; note: % is set by controls: 0 for no effect and ±100 for the full control effect; nearly all actives have a fitted effect of over 50% in size
BAZ2B block – qHTS Assay for Inhibitors of BAZ2B. Bromodomain adjacent to zinc finger domain protein 2B (Homo sapiens), Q9UIF8. hit rate 4.4% among 360,000. AlphaScreen BAZ2B-H3K14Ac peptide displacement. AID 504333, 2011. Potency, µM (titrated, usually from 114 µM), for the others: at the highest dose activity change, negative = inhibition, most hits filed as inhibitors; note: % is set by controls: 0 for no effect and ±100 for the full control effect; nearly all actives have a fitted effect of over 60% in size
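Multi-concentration screen (max 110 uM) measuring displacement of acetylated histone H3 peptide from BAZ2B by AlphaScreen, using 50 nM protein, 50 nM peptide and 10 ug/mL streptavidin donor plus Ni-chelate acceptor beads.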
HP1b binding inh – HTS for Inhibitors of HP1-beta Chromodomain Interactions with Methylated Histone Tails | hit rate 0.56% among 390,000 | Potency, µM (highest dose often 114 µM), for inactives: top-dose activity change, negative = inhibition, most hits filed as inhibitors | AID 540317, 2011 | AlphaScreen HP1-beta / biotin-H3K9me3 peptide binding; note: nearly all actives have a fitted effect of over 70% in size
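Compound inhibition of the preformed complex between 50 nM HP1-beta and 50 nM biotinylated H3K9me3 peptide was read by AlphaScreen. Buffer was PBS pH 7.4 with 0.01% Tween-20. Incubations ran 30 min at room temperature, with 10 ug/mL donor/acceptor beads.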
GLS inh – qHTS for Inhibitors of Glutaminase (GLS) | AID 624170, 2012 | hit rate 0.21% among 410,000 | GLS enzymatic activity, qHTS titration | Potency, µM (doses to about 45.5 µM), without a hit: at the highest dose activity change, negative = inhibition, most hits filed as inhibitors; note: % is set by controls: 0 for no effect and ±100 for the full control effect
Target sequence (O94925 whole entry, looked up): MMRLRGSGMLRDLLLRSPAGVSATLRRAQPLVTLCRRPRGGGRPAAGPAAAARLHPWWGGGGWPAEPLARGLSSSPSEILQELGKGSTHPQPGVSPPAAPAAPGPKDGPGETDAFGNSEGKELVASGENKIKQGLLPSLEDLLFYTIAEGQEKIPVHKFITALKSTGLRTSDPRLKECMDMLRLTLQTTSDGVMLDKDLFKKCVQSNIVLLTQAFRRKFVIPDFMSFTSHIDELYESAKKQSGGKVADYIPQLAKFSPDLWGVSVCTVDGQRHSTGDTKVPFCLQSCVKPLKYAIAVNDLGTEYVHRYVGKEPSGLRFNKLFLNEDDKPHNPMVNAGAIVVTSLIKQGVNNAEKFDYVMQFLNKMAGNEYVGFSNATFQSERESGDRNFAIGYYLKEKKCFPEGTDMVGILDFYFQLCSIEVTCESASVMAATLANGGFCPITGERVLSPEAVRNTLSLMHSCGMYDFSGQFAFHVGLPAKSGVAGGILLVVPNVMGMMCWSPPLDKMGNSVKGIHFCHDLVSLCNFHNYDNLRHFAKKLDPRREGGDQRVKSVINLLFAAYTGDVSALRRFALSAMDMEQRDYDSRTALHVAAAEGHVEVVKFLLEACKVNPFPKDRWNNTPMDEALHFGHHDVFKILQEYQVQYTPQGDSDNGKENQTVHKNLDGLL
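Assay buffer: 45 mM KH2PO4 pH 8.2, 0.02% Tween-20. hKGA acts on L-glutamine (1 mM solution added); product glutamate is reported by an oxidase/peroxidase Amplex Red coupling, with fluorescence taken at baseline and 30 min.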
* hit, by the source's call; ? = inconclusive; . = not tested or not shown; ! = not confirmed by another sample; [ ] = dose if it differs, or a comment. Calls come from the whole dose curve; as a rule, active = well fitted curve in the direction sought with a large enough effect; inconclusive = small, poorly fitted or top-dose-only effect, or another doubt; inactive = no such curve, though single readings can be large; an effect the other way counts as inactive or inconclusive. Potency is the fitted concentration of half-maximal effect.

SMILES	G9a inh	JMJD2A Tudor inh	BAZ2B block	HP1b binding inh	GLS inh
CC(C)(C)n1nnnc1C(c1ccccc1)N1CCN(c2ccccc2)CC1 (stereo unspecified)	.	.	.	.	2%
O=c1[nH]c2ccc(NS(=O)(=O)c3ccc(Cl)cc3)cc2[nH]1	56µM*	-8%	-18%	35%	19%
Cc1cc(C(=O)NCC2COc3ccccc3O2)c2ccccc2n1 (stereo unspecified)	45µM*	-3%	-17%	36%	1%
CC(C)(C)NC(=S)NCCc1ccccc1	45µM*	2%[57.1 µM]	10%	56%	-7%
CCNC(=S)NNc1ccccc1	.	?	?	-20%	-1%
COc1ccc(NS(=O)(=O)c2ccc(C)c(C(=O)NCCCN3CCCC3=O)c2)cc1	-1%[12.7 µM]	-8%	-3%	16%	22%
Nc1cc(OCC(F)(F)F)cc([N+](=O)[O-])c1	27%	-21%	-3%	2%	6%
COc1cc(C#Cc2ccc3cc(CCO)oc(=O)c3c2)cc(OC)c1	.	-27%	.	23%	15%
Cc1csc(NC(=O)c2nc3nccc(C)n3n2)n1	50µM*	?	-1%	-4%	?
CC1=NN(c2ccccc2)C(=O)/C1=C/c1ccc[nH]1	22µM*	16µM*	11µM*	16µM*	-1%
O=C(CCN1CCN(c2ccccc2)CC1)Nc1ccc(Cl)cc1	36%[59 µM]	-12%	30%	27%	1%
Cc1c(Cl)c(-c2n[nH]c(=S)n2CC(C)C)nn1C	35µM*	5µM*	29%	?	-12%
COc1cc(/C=N/N2C(C)CCCC2C)cc(OC)c1O (stereo unspecified)	?	-28%	8%	3%	24%
CNC(=O)OCc1cocc1COC(=O)NC	.	.	.	.	-24%
c1ccc2[nH]c(CCCCc3nc4ccccc4[nH]3)nc2c1	-5%	-13%	-2%	39%	1%
CCc1ccc(OCC(=O)c2c(O)c3ccccc3oc2=O)cc1	45µM*	-11%	?	27%	15%
C=CCn1c(SCC(=O)c2ccc(O)c(O)c2)nnc1-c1ccc(OC)cc1	-3%[0.501 µM]	?	-19%	4%	3%
CCOc1ccc2ccccc2c1C(=O)N[C@@H]1C(=O)N2[C@@H]1SC(C)(C)[C@@H]2C(=O)O	-31%[59 µM]	?	6%	17%	4µM*!
COc1ccc(OC)c(NC(=O)CCNS(=O)(=O)c2cccc3nonc23)c1	?	5%	-4%	10%	6%
COc1ccc(/C=N\NC(=O)c2ccc(F)cc2)cc1COc1ccccc1C(N)=O	35µM*	-10%	-23%	35%	-3%
CC(=O)n1cc(CO)c2ccccc21	7%[12.7 µM]	-10%	3%	38%	-5%
O=C(NNC(=O)c1ccco1)c1csc(N2CCOCC2)n1	7.1µM*	-1%	?	37%	-4%
CCCN1C(=O)c2ccccc2NC1c1ccc(OC)c(COc2ccc([N+](=O)[O-])cc2)c1 (stereo unspecified)	.	-23%[57.1 µM]	.	3%[57 µM]	.
CCN(Cc1ccccc1)Cc1c(O)ccc2c(=O)c(-c3ccccc3OC)c(C(F)(F)F)oc12	?	-20%	-11%	27%	2%
CC(=O)Nc1ccc(S(=O)(=O)NNC(=O)c2cccc(Cl)c2)cc1	5.6µM*	-24%	-9%	22%	25%
SMILES	G9a inh	JMJD2A Tudor inh	BAZ2B block	HP1b binding inh	GLS inh
Cc1cccc(OCC(=O)NNS(=O)(=O)c2ccccc2F)c1	21%[59 µM]	-10%	4%	-5%	13%
COc1ccc(N2CC(C(=O)N3CCN(C)CC3)CC2=O)cc1 (stereo unspecified)	?	-1%	0%	21%	-3%
O=C(O)Cn1c2ccccc2c2n[nH]c(=S)nc21	2.2µM*	20µM*	50µM*	-20%	-19%
COc1ccc(C=O)c(-c2c(-c3ccccc3OC)sc3ccccc23)c1	.	.	.	.	-6%
Cc1ncc(CO)c2c1Oc1nc(-c3ccccc3)nc(SCC(=O)Nc3cccc(O)c3)c1C2	1%	-18%	-18%	49%	1%
Cc1ccc(S(=O)(=O)Nc2cc(Br)cc3cccnc23)cc1	.	1%	.	57%	.
O=C(NCCc1ccc(Cl)cc1)Nc1ccc(Cl)cc1	.	-13%	3%	52%	1%
Cn1c(=O)c2c(nc3n2CC(COc2ccc(Cl)cc2)O3)n(C)c1=O (stereo unspecified)	8%	-7%	-20%	39%	-2%
O=c1c2ccccc2nc2n1-c1ccccc1CCC2	-5%[12.7 µM]	-10%	-9%	44%	-1%
CC(=O)Nc1ccc2nsnc2c1	-1%	-13%	-2%	24%	3%
O=C(O)CC1Sc2nnc(COc3ccc(Cl)cc3)n2N=C1c1ccccc1 (stereo unspecified)	25µM*	-12%	-11%	6%	-6%
COC(=O)C1CCN(c2c([N+](=O)[O-])cc(C(F)(F)F)cc2[N+](=O)[O-])CC1	?	-21%[11.4 µM]	35µM*	?	0%
CC(CNCC1CCCO1)COc1cccc2ccccc12 (stereo unspecified)	?	1.8µM*	?	?	8%
Cc1cccc(C(c2c(C)nn(-c3ccccc3)c2N)c2c(C)nn(-c3ccccc3)c2N)c1	-19%[59 µM]	-35%	?	-15%	17%
CCCN1C(C(=O)c2ccccc2)=C(OC(=O)COc2ccccc2)c2ccccc2S1(=O)=O	8.9µM*	?	-26%	-13%	12%
COc1ccc(-n2c(-c3ccccc3)cc3c2CCCC3=O)cc1	13µM*	32µM*	11µM*	?	8%
c1ccc(CN2CCN(c3nc(NCc4ccco4)c4ccccc4n3)CC2)cc1	?	?	50µM*	-16%	5%
O=C(O)Cc1sc(Nc2ccc(Cl)cc2)nc1-c1cccs1	?	-28%	?	-4%	?
Oc1c(Br)cc(/C=N/Nc2ccc(Cl)nn2)cc1Br	40µM*	?	50µM*	?	?
Cc1cccc(-c2n[nH]c(=S)n2/N=C/c2cccs2)c1	0.71µM*	22µM*	-26%	9%	-29%
O=C1/C(=C/c2ccncc2)SC(=S)N1N1CCOCC1	-124%[59 µM]	-21%	-33%	-14%	?
CCOC(=O)c1cc(-c2ccc(C)o2)nn1CCC#N	13µM*	-14%	-39%	6%	6%
